Test results published in PubChem BioAssay (NCI).
Where “and” joins values, the source holds several entries; their conditions need not be identical. Equal values may be shown once. The panel holds about 83,000 compounds, 20% with a hit somewhere; the sample as a whole holds those more often.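 The test compound was applied at a single concentration to cells in 96-well plates for 48 hours, and percent growth was recorded.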 Calls of active or inactive are those of the source. How the source made its calls: active means growth percent below 10; inactive means the rest.

Legend:
Assay in all cases: NCI-60 one-dose screen, 48 h (100 = growth as untreated, 0 = no growth, -100 = all killed)
Details in all cases: 10 µM unless noted
[1] = test system: HCT-15 colon
[2] = test system: HT29 colon
[3] = test system: SNB-75 CNS
[4] = test system: SNB-19 CNS
[5] = test system: U251 CNS
[6] = test system: PC-3 prostate
[7] = test system: SK-MEL-5 melanoma
[8] = test system: UACC-62 melanoma
[9] = test system: LOX IMVI melanoma
[10] = test system: SK-MEL-28 melanoma
[11] = test system: SK-MEL-2 melanoma
[12] = test system: EKVX NSCLC
[13] = test system: SN12C renal
[14] = test system: UO-31 renal
[15] = test system: TK-10 renal
[16] = test system: ACHN renal
[17] = test system: CAKI-1 renal
[18] = test system: A498 renal
[19] = test system: MOLT-4 leukemia
[20] = test system: CCRF-CEM leukemia

Measured: growth

O=[N+]([O-])c1ccc(N/N=C\c2cc(Br)ccc2O)nc1
4.98% (active) and 10.6% (inactive): [16]
16.6% (inactive) and 5.3% (active): [5]
inactive: [1] 21.6% and 31.2% | [2] 27.8% | [3] 38.3% and 47.7% | [4] 29.2% and 28.4% | [6] 25.8% | [10] 37.9% and 34.1% | [11] 39.7% | [12] 81% and 46.4% | [13] 22.3% and 20.3% | [15] 22.1% and 37.9% | [18] 69.5%
active: [7] -3.76% and -35.9% | [8] 1.29% and -17.2% | [14] -6.22% and -11.8% | [17] 0.337% and 2.29%
10.5% (inactive) and -18.4% (active): [9]
12% (inactive) and -9.48% (active): [19]

CC(C)Cc1ccc(C(C)C(=O)NCc2ccc(Cn3c(=O)sn(CCCI)c3=O)cc2)cc1 (configuration not stated)
92.1% (inactive) and -82.9% (active): [17]
90.6% (inactive) and -64.7% (active): [12]
99.6% (inactive) and -96.6% (active): [9]
95.4% (inactive) and -73.6% (active): [3]
37% (inactive) and 2.58% (active): [20]
104% (inactive) and -40.1% (active): [11]
93.6% (inactive) and -70% (active): [6]
99.8% (inactive) and -90.7% (active): [15]
70.3% (inactive) and -100% (active): [14]
95.2% (inactive) and -83.2% (active): [8]
83.4% (inactive) and -70.5% (active): [5]
inactive: [4] 85.4% and 37.4%
72% (inactive) and -100% (active): [16]
74.2% (inactive) and -96.6% (active): [7]
106% (inactive) and -72.2% (active): [10]
49% (inactive) and -3.72% (active): [19]
90.4% (inactive) and -76.9% (active): [13]
61.7% (inactive) and -58.7% (active): [2]
101% (inactive) and -54.2% (active): [1]
79.4% (inactive) and -2.41% (active): [18]

CC(O)(CC(=O)CC(=O)c1ccccc1)c1ccccc1 (configuration not stated)
inactive: [1] 70.2% and 69.4% | [2] 105% and 111% | [3] 92.5% and 126% | [4] 95.8% and 99.9% | [5] 89.2% and 84.3% | [6] 80.9% | [7] 98.6% and 93.6% | [8] 101% and 87.9% | [9] 110% and 82.3% | [10] 99.4% and 123% | [11] 126% and 110% | [12] 103% | [13] 99.3% and 85.3% | [14] 96.8% and 94.2% | [15] 98.5% and 111% | [16] 94.9% and 106% | [17] 110% | [18] 79.9% | [20] 95.4% and 83% | [19] 87.3% and 113%

Oc1ccc(/C=C/c2ccccc2)cc1
inactive: [1] 67.1% and 68.2% | [2] 104% and 84.8% | [3] 68.7% and 83.4% | [4] 84.1% and 91.2% | [5] 67.7% and 53.5% | [6] 70% and 43.8% | [7] 56.1% and 55.7% | [8] 56.3% and 53.4% | [9] 55.6% and 68.9% | [10] 97.5% and 99.8% | [11] 98.4% and 98.8% | [12] 76.9% and 108% | [13] 74.5% and 72.4% | [14] 17.8% and 11.6% | [15] 92.9% and 65.1% | [16] 17.3% and 16.2% | [18] 83.1% and 59.4% | [19] 61.6% and 47.5%
active: [17] 6.76%

O=C(CCc1ccc(O)cc1)N/N=C/c1cc(Br)ccc1O
active: [19] 8.16%
inactive: [1] 28.7% | [2] 98.4% | [3] 79.4% | [4] 69.6% | [5] 49.2% | [6] 38.8% | [7] 45.3% | [8] 37.7% | [9] 21.1% | [10] 69.5% | [11] 80.7% | [12] 91% | [13] 63.7% | [14] 19.5% | [15] 88.9% | [16] 27% | [17] 18.7% | [18] 78.5% | [20] 13.3%

CC(=O)NC(Cc1ccccc1)C(=O)Oc1ccc2ccccc2c1 (configuration not stated)
inactive: [1] 87.4% and 102% | [2] 114% and 96.4% | [3] 84.3% and 78.1% | [4] 113% | [5] 97.7% and 102% | [6] 85.5% and 90.6% | [7] 101% | [8] 98.8% and 99.8% | [9] 84.9% and 87.7% | [10] 117% and 105% | [11] 108% and 113% | [12] 114% and 96.4% | [13] 103% and 98.9% | [14] 64.8% and 86.6% | [15] 118% and 111% | [16] 94.6% and 97.4% | [17] 94.8% and 98.1% | [18] 130% and 97.2% | [20] 100% and 86.6% | [19] 111% and 102%

O=C(CCl)c1ccc2c(c1)Nc1ccccc1S2
inactive: [1] 85.1% and 21.2% | [2] 101% and 95.6% | [3] 88.6% and 102% | [4] 99.7% and 98% | [5] 98% and 92% | [6] 92.8% and 104% | [7] 94.1% and 99.5% | [8] 87.5% | [9] 79.1% and 48.2% | [10] 106% and 115% | [11] 80.5% and 72.5% | [12] 98.6% | [13] 104% and 93.8% | [14] 97.7% and 81% | [15] 95.5% | [16] 104% and 92.4% | [17] 98.4% | [18] 84.1% and 77.2% | [19] 46.3% and 48.5%

O=C1NC(=O)C2(CCc3ccccc32)N1 (configuration not stated)
inactive: [1] 104% and 108% | [2] 104% and 109% | [3] 96.2% and 94.1% | [4] 96.2% and 103% | [5] 109% and 99% | [6] 133% and 88.2% | [7] 99.4% and 108% | [8] 100% and 96.7% | [9] 103% and 95.7% | [10] 123% | [11] 129% and 51.4% | [12] 103% and 99.9% | [13] 104% and 95.1% | [14] 101% and 85.3% | [15] 105% and 99.5% | [16] 111% and 96.7% | [17] 98.4% and 89.7% | [18] 94.4% | [20] 118% and 94.2% | [19] 101% and 83.3%
